# From PubChem BioAssay (NCATS)
# Records with an inconclusive call do not appear. A call without a number means that no potency is given here. Values without a mark were called inactive. Calls of active or inactive are those of the source. Calls follow the shape of the dose curve; as a rule, active = well fitted inhibition curve with a large enough effect; inconclusive = small, poorly fitted or top-dose-only effect; inactive = flat fitted curve, though single readings scatter.
# Assays:
# [1] = tested on: CRL-7250; assay: Cytotoxic Profiling of Annotated Libraries Using Quantitative High-Throughput Screening (AID 1296008); conditions: Five cell lines viability, CellTiter-Glo ATP luminescence, 48-72 h; max response: hits give low values; also: potency is read from the fitted curve at half-maximal effect
# In short: (§1)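 Cells exposed to compounds for 48 or 72 hr at 37 degrees Celsius. Viability read as ATP-coupled luminescence with CellTiter-Glo after 10 min at room temperature.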
# [2] = tested on: HEK293; assay: as above; conditions: Five cell lines viability, CellTiter-Glo ATP luminescence, 48-72 h; max response: hits give low values
# In short: as §1
# [3] = tested on: HaCat; assay: as above; conditions: Five cell lines viability, CellTiter-Glo ATP luminescence, 48-72 h; max response: hits give low values
# In short: as §1
# [4] = tested on: KB-3-1; assay: as above; conditions: Five cell lines viability, CellTiter-Glo ATP luminescence, 48-72 h; max response: hits give low values
# In short: as §1
# [5] = tested on: NIH3T3; assay: as above; conditions: Five cell lines viability, CellTiter-Glo ATP luminescence, 48-72 h; max response: hits give low values
# In short: as §1
# [6] = tested on: HEK293T; assay: qHTS assay to identify novel small-molecules to repurpose for Merkel cell carcinoma treatment (AID 1296009); conditions: MCC and control cell lines, CellTiter-Glo viability, 72 h; series mostly up to 44.8 µM
# In short: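 Cells were incubated with compound for 72 hr at 37 degree celsius before CellTiter-Glo addition. Luminescence was normalized with no-cell wells as full cytotoxicity and DMSO as baseline.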
# Also: nearly all actives have a fitted effect of over 60% in size.
SMILES,outcome [1],outcome [2],max response [3],outcome [4],max response [5],Potency [6],max response [1],max response [4],outcome [6],outcome [5],Potency [3]
O=c1c2cccnc2n(-c2cccc([N+](=O)[O-])c2)c(=O)n1Cc1ccncc1,inactive,inactive,-29.4%,inactive,-3.44%,inactive,–,–,–,–,–
CCC[C@@H]1C[C@@H](C(=O)N[C@H](C(C)Cl)[C@H]2O[C@H](SC)[C@H](O)[C@@H](O)[C@H]2O)N(C)C1 (stereo not given in full),–,inactive,1.16%,–,3.25%,inactive,-2.55%,7.07%,–,–,–
c1nc(NC2CCCCCC2)c2cc(CNC[C@H]3CCCO3)sc2n1,inactive,inactive,-3.62%,–,3.78%,inactive,–,-9.77%,–,–,–
COc1ccc(C)c2sc(NC(=O)c3ccncc3)nc12,inactive,inactive,4.45%,inactive,2.46%,inactive,–,–,–,–,–
C[C@@H]1O[C@@H](O[C@H]2[C@H](O[C@H]3[C@H](O[C@H]4CC[C@@]5(CO)C(CC[C@]6(C)C5CC=C5C7CC(C)(C)C[C@@H](O)[C@]7(C)CC[C@]56C)C4(C)C)O[C@H](C(=O)O)[C@@H](O)[C@@H]3O)OC[C@@H](O)[C@@H]2O)[C@H](O)[C@H](O)[C@H]1O (stereo not given in full),inactive,inactive,4.17%,–,-0.118%,–,–,5.01%,inactive [at 9.27 µM],–,–
C=C1C(=O)O[C@H]2[C@H]1[C@@H](OC(=O)C(C)CO)C[C@@]1(C)[C@H](O)CCC(=O)[C@H]21 (stereo not given in full),–,inactive,-8.77%,inactive,-0.0339%,inactive,-10.3%,–,–,–,–
CC1CCC2C(C(=O)O)=CC3CC(C)(C)CC132 (stereo not given),–,inactive,-7.87%,–,–,inactive,3.63%,3%,–,inactive,–
C[C@@H]1O[C@@H](O[C@H]2[C@H](OC(=O)[C@]34CCC(C)(C)C[C@H]3C3=CCC5[C@@]6(C)CC[C@H](O[C@@H]7O[C@H](CO[C@@H]8OC[C@H](O)[C@H](O)[C@H]8O)[C@@H](O)[C@H](O)[C@H]7O)C(C)(C)C6CC[C@@]5(C)[C@]3(C)C[C@H]4O)OC[C@@H](O)[C@@H]2O)[C@H](O)[C@H](O)[C@H]1O[C@@H]1OC[C@H](O)[C@H](O[C@@H]2OC[C@@H](O)[C@H](O)[C@H]2O)[C@H]1O (stereo not given in full),–,inactive,-0.578%,inactive,–,–,-0.806%,–,inactive [at 9.27 µM],inactive,–
COC(=O)[C@@]1(C)CC[C@]2(C(=O)O[C@@H]3O[C@H](CO)[C@@H](O)[C@H](O)[C@H]3O)CC[C@]3(C)C(=CCC4[C@@]5(C)CC[C@H](O[C@@H]6O[C@H](C(=O)O)[C@@H](O)[C@H](O)[C@H]6O)C(C)(C)C5CC[C@]43C)[C@@H]2C1 (stereo not given in full),–,inactive,-2.02%,–,2.66%,–,-18.2%,-0.321%,inactive [at 9.27 µM],–,–
CC(O)(CC(=O)O)CC(=O)O[C@@H]1[C@@H](O)[C@H](OCCc2ccccc2)O[C@H](CO)[C@H]1O (stereo not given in full),–,inactive,-14.4%,–,1.93%,inactive,-0.691%,7.92%,–,–,–
CC1=C2CC3OC3(C)CCC3OC3(C)CC2OC1=O (stereo not given),–,inactive,-1.36%,inactive,-7.4%,inactive,-1.41%,–,–,–,–
C[C@@H](Nc1cc(NS(=O)(=O)N2CCC2)nc(SCc2cccc(F)c2F)n1)[C@@H](O)CO,–,inactive,1.29%,–,–,inactive,3.18%,-2.77%,–,inactive,–
CC(C)=CCCC1(C)Oc2cc3c(c4c2C2C(O4)C(C)(O)CCC21)CN(C(CCC(=O)O)C(=O)O)C3=O (stereo not given),inactive,inactive,-6.38%,inactive,–,inactive,–,–,–,inactive,–
CCC(C)(O)C(O)C(=O)OCc1ccc(O[C@@H]2O[C@H](CO)[C@@H](O)[C@H](O)[C@H]2O)cc1 (stereo not given in full),–,inactive,-0.484%,inactive,-0.787%,inactive,-2.71%,–,–,–,–
NC(=O)[C@H]1CCCCc2c1[nH]c1ccc(Cl)cc21,inactive,inactive,-14.2%,–,4.7%,inactive,–,7.59%,–,–,–
CC(C)(O)C1CC=C(C(=O)OCC2OC(Oc3c(O)cc(C(=O)O)cc3O)C(O)C(O)C2O)CC1 (stereo not given),–,inactive,-2.95%,inactive,–,inactive,-4.71%,–,–,inactive,–
C/C=C(/C)C(=O)O[C@H]1C=C(C)C[C@H](OC(=O)c2ccc(O)cc2)C2[C@](O)(C(C)C)CC[C@@]21C (stereo not given in full),–,inactive,-13.2%,inactive,-3.12%,inactive,-4.39%,–,–,–,–
COc1c(OC2OC(CO)C(O)C(O)C2O)ccc(O)c1C(=O)OCc1ccccc1O[C@@H]1O[C@H](CO)[C@@H](O)[C@H](O)[C@H]1O (stereo not given in full),inactive,inactive,3.76%,inactive,-1.73%,inactive,–,–,–,–,–

SMILES,outcome [1],outcome [2],max response [3],outcome [4],max response [5],Potency [6],max response [1],max response [4],outcome [6],outcome [5],Potency [3]
Cc1ccc(Sc2cncc3sc(C(N)=O)cc23)cc1,inactive,inactive,-4.86%,inactive,–,inactive,–,–,–,inactive,–
C[C@@H]1O[C@@H](O[C@@H]2[C@@H](O)[C@@H](O)[C@H](O[C@@H]3[C@@H](O)[C@@H](O[C@]4(CO)O[C@H](CO)[C@@H](O)[C@@H]4OC(=O)/C=C/c4ccc(O)cc4)O[C@H](CO)[C@H]3OC(=O)/C=C/c3ccc(O)cc3)O[C@H]2C)[C@H](O)[C@H](O)[C@H]1O,–,inactive,1.83%,inactive,–,–,-4.29%,–,inactive [at 9.27 µM],inactive,–
COC(=O)C1=CO[C@@H](O[C@@H]2O[C@H](CO)[C@@H](O)[C@H](O)[C@H]2O)[C@@H]2[C@@H](C)[C@@H](O)C[C@H]12,–,inactive,-10.2%,inactive,2.94%,inactive,-3.5%,–,–,–,–
C=Cc1cc(O)cc2nc(-c3ccc(O)c(F)c3)oc12,–,inactive,-8.75%,inactive,–,inactive,-4.59%,–,–,inactive,–
CC1(C)O[C@]23C[C@H]1C[C@H](OC(=O)c1ccoc1)[C@]2(C)[C@@H](OC(=O)c1ccoc1)CCC3(C)O (stereo not given in full),–,inactive,2.39%,–,-0.102%,inactive,0.391%,7.96%,–,–,–
C=CC(C)(C)C1(CC2NC(=O)C3CCCN3C2=O)C(=O)Nc2cc3c(cc21)C=CC(C)(C)O3 (stereo not given),–,inactive,-0.592%,–,–,inactive,-5.49%,2.09%,–,inactive,–
CCC(NC(=O)CC(NC(=O)C(CO)NC(=O)C(CC)NC(=O)c1ccc[nH]1)c1ccccc1)C(=O)O (stereo not given),–,inactive,-0.876%,inactive,–,inactive,-9.47%,–,–,inactive,–
COc1cc(/C=C/C(=O)OC2CC3CCC2(C)C3(C)C)ccc1O (stereo not given),inactive,inactive,-0.121%,–,–,inactive,–,9.6%,–,inactive,–
COc1cc(/C=C/C(=O)OC2CC(OC(C)=O)C(OC(C)=O)C3C2CCC2C(=O)OC(c4ccoc4)CC23C)ccc1O[C@@H]1O[C@H](CO)[C@@H](O)[C@H](O)[C@H]1O (stereo not given in full),–,inactive,–,–,-18.6%,inactive,-8.1%,-0.283%,–,–,6.11 µM (active)
CCOc1c2c(c(OCC)c3ccccc13)C(=O)N(c1ccc(CC(=O)NS(=O)(=O)c3ccccc3)cc1)C2,–,inactive,-7.44%,–,3.33%,inactive,-1.51%,1.17%,–,–,–
CC1C/C=C/C=C\CCCCC(O)C/C=C/C(=O)O1 (stereo not given),–,inactive,-3.25%,–,–,inactive,4.17%,1.87%,–,inactive,–
C[C@@H](OC(=O)/C=C/c1ccc(O)cc1)C1=C[C@]2(C=C[C@@H]3C(C(=O)O)=CO[C@@H](O[C@@H]4O[C@H](CO[C@@H]5O[C@H](CO)[C@@H](O)[C@H](O)[C@H]5O)[C@@H](O)[C@H](O)[C@H]4O)[C@@H]32)OC1=O,–,inactive,4.46%,–,2.02%,inactive,1.07%,4.2%,–,–,–
O=C(/C=C/c1ccc(O)c(O)c1)OCc1ccccc1O[C@@H]1O[C@H](CO)[C@@H](O)[C@H](O)[C@H]1O,–,inactive,1.88%,–,-4.16%,inactive,-1.33%,0.279%,–,–,–
CC(=O)O[C@H](C[C@@H](C)[C@H]1C(=O)[C@H](O)[C@@]2(C)[C@@H]3CCC4C(C)(C)[C@@H](O[C@@H]5OC[C@H](O)[C@H](O)[C@H]5O)CC[C@@]45C[C@@]35CC[C@]12C)[C@@H]1OC1(C)C (stereo not given in full),–,inactive,2.98%,inactive,–,inactive,0.817%,–,–,inactive,–
Cc1ccc2c(c1)C=Cc1cc(C)ccc1C2c1cn(Cc2ccc(C(=O)Nc3nn[nH]n3)o2)c(=O)[nH]c1=S,inactive,inactive,-1.86%,inactive,-7.39%,inactive,–,–,–,–,–
CNC(=O)[C@H]1O[C@@H](n2cnc3c(NCc4ccc(N)c(I)c4)ncnc32)[C@H](O)[C@@H]1O,–,inactive,-7.91%,inactive,-0.967%,–,-3.43%,–,inactive [at 9.27 µM],–,–
C=CCc1ccc(O[C@@H]2O[C@H](CO[C@@H]3O[C@H](CO)[C@@H](O)[C@H](O)[C@H]3O)[C@@H](O)[C@H](O)[C@H]2O)c(O)c1,–,inactive,-10.9%,–,–,inactive,-24.9%,-2.46%,–,inactive,–
